Measurements as given in the supplement of paper PMC11732987, “Enantioselective OTUD7B fragment discovery through chemoproteomics screening and high-throughput optimisation” (Communications Chemistry, 2025).

Legend:
Assay in all cases: log2 ratio of Biotin-Ahx-Ub-VS probe labelling (fragment/DMSO); higher = less target engagement (more negative = stronger competition), active = hit call of the paper (q ≤ 0.05, log2 ratio ≤ -1)
Conditions in all cases: compound concentration: 200 uM; treatment time: 3 h
[1] = molecular target: T1, USP19 (UniProt O94966)
T1 sequence (whole entry): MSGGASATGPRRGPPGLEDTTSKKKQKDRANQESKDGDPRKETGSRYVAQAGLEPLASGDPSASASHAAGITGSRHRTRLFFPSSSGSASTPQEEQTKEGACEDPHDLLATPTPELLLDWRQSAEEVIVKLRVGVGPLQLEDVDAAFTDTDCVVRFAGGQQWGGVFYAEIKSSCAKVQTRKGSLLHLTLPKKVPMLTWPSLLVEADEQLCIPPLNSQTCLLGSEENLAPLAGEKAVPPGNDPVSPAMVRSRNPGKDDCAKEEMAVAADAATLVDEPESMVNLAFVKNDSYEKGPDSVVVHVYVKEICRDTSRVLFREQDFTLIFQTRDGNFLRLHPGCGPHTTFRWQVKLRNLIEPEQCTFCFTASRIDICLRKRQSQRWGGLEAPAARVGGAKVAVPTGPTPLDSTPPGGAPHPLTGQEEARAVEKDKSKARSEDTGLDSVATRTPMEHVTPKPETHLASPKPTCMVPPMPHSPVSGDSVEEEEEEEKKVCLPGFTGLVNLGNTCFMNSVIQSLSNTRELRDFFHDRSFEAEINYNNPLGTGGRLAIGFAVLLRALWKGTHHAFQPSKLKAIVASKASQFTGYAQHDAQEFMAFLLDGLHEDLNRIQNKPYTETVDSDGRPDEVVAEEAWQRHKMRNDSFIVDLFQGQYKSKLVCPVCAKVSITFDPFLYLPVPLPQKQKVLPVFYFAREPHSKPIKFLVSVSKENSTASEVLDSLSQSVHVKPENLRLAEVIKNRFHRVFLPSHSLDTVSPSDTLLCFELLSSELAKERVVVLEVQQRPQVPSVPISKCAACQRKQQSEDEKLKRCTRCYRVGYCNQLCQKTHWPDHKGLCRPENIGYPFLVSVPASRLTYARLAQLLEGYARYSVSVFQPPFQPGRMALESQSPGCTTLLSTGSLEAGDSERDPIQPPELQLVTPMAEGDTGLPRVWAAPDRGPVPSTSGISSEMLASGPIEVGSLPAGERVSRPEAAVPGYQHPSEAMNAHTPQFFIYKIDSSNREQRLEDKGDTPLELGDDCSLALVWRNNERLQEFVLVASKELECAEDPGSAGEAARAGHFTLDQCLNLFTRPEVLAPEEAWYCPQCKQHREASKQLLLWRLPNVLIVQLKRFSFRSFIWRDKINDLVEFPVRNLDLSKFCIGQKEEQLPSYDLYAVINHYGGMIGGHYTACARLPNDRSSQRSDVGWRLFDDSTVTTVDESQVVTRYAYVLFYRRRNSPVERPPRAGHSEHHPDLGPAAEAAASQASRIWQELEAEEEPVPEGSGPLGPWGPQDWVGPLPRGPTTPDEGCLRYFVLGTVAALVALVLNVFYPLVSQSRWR
Method in brief: (§1)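 HEK293T lysate in Tris/CHAPS/IGEPAL buffer with protease inhibitors (495 µg per sample) was given fragment at 200 µM or vehicle for 3 h, in triplicate. It then received Biotin-Ahx-Ub-VS at 0.5 µM final for 1 h. Labelled DUBs were NeutrAvidin-enriched, digested with LysC and trypsin, and run by diaPASEF LC-MS/MS. Values are average log2 fragment/vehicle ratios by unpaired t-test on global-median-normalised Spectronaut quantities of proteins with ≥2 unique peptides.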

[2] = molecular target: USP24 (UniProt Q9UPU5)
USP24, sequence (Q9UPU5 whole entry): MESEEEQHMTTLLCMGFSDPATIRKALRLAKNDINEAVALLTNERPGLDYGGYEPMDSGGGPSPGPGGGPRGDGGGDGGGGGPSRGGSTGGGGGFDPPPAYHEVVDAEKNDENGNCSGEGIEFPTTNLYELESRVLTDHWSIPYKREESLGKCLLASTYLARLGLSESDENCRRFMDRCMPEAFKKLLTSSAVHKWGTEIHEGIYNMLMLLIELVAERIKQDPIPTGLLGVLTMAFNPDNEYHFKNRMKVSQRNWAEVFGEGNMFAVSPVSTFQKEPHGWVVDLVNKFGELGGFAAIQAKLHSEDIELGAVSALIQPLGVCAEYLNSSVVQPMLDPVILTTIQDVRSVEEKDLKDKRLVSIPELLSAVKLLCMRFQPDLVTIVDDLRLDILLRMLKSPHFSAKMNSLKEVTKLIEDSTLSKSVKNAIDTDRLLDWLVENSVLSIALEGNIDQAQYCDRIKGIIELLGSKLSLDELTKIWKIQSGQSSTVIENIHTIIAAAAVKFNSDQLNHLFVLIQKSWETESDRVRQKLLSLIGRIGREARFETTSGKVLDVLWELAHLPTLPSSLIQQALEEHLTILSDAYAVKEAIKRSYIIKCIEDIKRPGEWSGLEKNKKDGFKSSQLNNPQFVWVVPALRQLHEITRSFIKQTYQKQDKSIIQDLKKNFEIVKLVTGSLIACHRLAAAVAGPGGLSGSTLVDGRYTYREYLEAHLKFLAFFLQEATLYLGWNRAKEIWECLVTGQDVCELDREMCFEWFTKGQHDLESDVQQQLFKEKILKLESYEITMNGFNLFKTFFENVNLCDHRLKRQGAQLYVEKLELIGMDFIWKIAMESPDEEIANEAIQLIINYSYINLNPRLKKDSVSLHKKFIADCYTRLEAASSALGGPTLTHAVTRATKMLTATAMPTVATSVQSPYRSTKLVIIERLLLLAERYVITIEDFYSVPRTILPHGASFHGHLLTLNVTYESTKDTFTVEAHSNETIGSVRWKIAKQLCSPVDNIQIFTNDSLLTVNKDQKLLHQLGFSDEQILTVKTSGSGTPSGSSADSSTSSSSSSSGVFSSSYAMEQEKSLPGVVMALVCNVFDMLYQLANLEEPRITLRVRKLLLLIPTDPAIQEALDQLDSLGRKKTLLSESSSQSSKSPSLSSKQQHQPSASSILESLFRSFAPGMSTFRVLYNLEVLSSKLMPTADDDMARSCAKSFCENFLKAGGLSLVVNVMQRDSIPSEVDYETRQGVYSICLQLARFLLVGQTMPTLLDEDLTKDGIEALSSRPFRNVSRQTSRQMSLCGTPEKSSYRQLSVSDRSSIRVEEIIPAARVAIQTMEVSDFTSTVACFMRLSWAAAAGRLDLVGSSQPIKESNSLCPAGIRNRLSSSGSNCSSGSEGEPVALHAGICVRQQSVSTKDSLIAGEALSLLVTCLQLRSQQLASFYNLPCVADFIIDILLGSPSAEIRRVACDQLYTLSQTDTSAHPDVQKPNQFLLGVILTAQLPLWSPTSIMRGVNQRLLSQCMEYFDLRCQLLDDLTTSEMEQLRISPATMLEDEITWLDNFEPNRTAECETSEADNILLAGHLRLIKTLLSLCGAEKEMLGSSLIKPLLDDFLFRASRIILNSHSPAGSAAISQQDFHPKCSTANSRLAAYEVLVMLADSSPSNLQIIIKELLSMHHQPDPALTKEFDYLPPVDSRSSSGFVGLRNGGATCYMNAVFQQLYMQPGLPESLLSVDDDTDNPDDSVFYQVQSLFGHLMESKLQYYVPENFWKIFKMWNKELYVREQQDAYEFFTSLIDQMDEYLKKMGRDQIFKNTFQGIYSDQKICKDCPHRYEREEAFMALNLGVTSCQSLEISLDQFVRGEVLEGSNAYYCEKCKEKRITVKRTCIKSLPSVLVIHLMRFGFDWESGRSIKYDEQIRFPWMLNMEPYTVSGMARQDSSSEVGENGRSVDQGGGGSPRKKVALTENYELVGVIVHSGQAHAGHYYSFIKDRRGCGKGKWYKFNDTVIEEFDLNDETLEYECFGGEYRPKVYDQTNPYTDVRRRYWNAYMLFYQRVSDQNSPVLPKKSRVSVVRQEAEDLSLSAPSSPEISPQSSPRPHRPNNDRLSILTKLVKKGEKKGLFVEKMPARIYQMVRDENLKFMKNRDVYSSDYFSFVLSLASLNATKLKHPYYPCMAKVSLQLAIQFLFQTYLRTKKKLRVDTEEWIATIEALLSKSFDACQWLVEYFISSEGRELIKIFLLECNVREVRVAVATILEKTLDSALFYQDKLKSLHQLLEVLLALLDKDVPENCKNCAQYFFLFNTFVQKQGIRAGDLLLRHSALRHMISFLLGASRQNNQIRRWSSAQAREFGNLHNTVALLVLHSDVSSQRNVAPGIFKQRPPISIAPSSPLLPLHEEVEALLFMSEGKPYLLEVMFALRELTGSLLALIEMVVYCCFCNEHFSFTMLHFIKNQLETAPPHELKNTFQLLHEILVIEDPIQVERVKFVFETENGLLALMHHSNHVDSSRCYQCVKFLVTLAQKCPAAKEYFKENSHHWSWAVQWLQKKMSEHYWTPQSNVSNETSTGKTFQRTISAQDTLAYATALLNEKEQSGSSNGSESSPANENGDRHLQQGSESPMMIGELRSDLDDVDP
Method in brief: as §1

[3] = molecular target: T2, USP25 (UniProt Q9UHP3)
T2 sequence (whole entry): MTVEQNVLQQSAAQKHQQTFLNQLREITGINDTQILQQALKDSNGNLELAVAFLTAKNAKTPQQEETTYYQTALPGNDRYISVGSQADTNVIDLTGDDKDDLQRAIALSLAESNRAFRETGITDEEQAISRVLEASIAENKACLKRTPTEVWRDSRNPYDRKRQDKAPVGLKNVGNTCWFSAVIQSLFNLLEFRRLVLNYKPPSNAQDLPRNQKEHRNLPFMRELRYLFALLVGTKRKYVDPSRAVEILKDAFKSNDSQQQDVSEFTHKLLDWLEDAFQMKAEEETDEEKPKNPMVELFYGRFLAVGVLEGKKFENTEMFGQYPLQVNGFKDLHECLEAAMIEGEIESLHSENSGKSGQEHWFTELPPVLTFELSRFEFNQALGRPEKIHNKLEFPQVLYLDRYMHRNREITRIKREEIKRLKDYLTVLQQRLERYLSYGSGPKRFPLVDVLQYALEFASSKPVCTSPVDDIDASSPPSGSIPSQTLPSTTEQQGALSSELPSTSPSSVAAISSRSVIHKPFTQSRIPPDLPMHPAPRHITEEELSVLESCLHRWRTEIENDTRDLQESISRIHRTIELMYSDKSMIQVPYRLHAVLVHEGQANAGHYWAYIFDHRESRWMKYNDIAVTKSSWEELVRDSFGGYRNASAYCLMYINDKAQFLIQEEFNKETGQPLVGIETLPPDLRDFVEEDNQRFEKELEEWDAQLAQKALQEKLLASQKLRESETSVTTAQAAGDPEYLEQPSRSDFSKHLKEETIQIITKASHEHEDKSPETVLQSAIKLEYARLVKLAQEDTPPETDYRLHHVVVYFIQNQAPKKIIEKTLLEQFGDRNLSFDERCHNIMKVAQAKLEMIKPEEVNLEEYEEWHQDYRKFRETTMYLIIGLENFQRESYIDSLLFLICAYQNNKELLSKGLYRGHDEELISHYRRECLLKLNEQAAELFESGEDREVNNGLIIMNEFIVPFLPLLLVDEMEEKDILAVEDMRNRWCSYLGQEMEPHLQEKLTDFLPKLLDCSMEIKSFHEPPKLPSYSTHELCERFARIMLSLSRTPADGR
Method in brief: as §1

[4] = molecular target: T3, USP28 (UniProt Q96RU2)
T3 sequence (whole entry): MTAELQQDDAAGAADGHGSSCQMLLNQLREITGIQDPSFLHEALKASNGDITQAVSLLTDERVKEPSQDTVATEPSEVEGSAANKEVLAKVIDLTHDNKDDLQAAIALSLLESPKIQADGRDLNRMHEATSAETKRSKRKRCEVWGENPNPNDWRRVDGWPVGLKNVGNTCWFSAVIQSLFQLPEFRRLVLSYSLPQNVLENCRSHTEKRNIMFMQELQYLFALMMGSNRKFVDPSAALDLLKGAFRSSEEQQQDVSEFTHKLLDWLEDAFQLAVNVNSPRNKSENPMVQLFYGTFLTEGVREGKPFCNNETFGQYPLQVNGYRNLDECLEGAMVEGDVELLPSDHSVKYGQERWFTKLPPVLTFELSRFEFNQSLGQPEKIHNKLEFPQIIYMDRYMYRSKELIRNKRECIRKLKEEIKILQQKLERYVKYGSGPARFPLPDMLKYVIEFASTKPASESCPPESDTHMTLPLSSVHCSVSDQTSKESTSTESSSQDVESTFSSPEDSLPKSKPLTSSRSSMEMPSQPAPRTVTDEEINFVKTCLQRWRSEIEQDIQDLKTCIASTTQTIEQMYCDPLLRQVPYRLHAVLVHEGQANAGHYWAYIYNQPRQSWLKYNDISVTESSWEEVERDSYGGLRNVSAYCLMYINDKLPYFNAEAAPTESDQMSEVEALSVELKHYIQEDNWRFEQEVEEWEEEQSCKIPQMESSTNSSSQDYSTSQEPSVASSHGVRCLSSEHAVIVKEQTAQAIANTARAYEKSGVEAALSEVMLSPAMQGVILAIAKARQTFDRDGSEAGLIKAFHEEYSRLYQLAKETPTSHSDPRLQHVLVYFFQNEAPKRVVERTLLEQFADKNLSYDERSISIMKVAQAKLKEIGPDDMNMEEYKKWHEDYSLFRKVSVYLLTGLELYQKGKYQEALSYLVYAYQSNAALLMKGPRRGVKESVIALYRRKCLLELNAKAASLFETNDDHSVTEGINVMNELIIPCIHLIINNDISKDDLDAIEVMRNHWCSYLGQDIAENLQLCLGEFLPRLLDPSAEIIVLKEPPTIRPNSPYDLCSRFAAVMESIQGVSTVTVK
Method in brief: as §1

Measured: log2 ratio of Biotin-Ahx-Ub-VS probe labelling

O=C(CCl)N1CC2(CCOCC2)C1
inactive: [1] -0.144 | [2] -0.194 | [3] -0.275 | [4] -0.375
